Laboratory results as given in PubChem BioAssay (NCI).
This is part of a sample that, as a whole, favours compounds with a hit. Of some 83,000 tested, about 20% had one in any assay.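 Treatment: one concentration, 48 hours, 96-well format. Scoring: percent growth, with anything below 10 considered active.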 A number with no mark means an inactive call. Calls of active or inactive are those of the source.

What was measured:
Assay in all cases: NCI-60 one-dose screen, 48 h (100 = growth as untreated, 0 = no growth, -100 = all killed)
SK-MEL-2 melanoma = conditions: 10 µM unless noted
EKVX NSCLC = conditions: 10 µM unless noted
SN12C renal = conditions: 10 µM unless noted
UO-31 renal = conditions: 10 µM unless noted
TK-10 renal = conditions: 10 µM unless noted
ACHN renal = conditions: 10 µM unless noted
CAKI-1 renal = conditions: 10 µM
A498 renal = conditions: 10 µM unless noted
CCRF-CEM leukemia = conditions: 10 µM unless noted
MOLT-4 leukemia = conditions: 10 µM unless noted
SR leukemia = conditions: 10 µM unless noted
RPMI-8226 leukemia = conditions: 10 µM unless noted
OVCAR-8 ovarian = conditions: 10 µM unless noted
OVCAR-5 ovarian = conditions: 10 µM unless noted
OVCAR-4 ovarian = conditions: 10 µM unless noted
SK-OV-3 ovarian = conditions: 10 µM unless noted
IGROV1 ovarian = conditions: 10 µM unless noted
OVCAR-3 ovarian = conditions: 10 µM unless noted
HS 578T breast = conditions: 10 µM unless noted
NCI/ADR-RES ovarian = conditions: 10 µM unless noted

SMILES | growth (SK-MEL-2 melanoma) | growth (EKVX NSCLC) | growth (SN12C renal) | growth (UO-31 renal) | growth (TK-10 renal) | growth (ACHN renal) | growth (CAKI-1 renal) | growth (A498 renal) | growth (CCRF-CEM leukemia) | growth (MOLT-4 leukemia) | growth (SR leukemia) | growth (RPMI-8226 leukemia) | growth (OVCAR-8 ovarian) | growth (OVCAR-5 ovarian) | growth (OVCAR-4 ovarian) | growth (SK-OV-3 ovarian) | growth (IGROV1 ovarian) | growth (OVCAR-3 ovarian) | growth (HS 578T breast) | growth (NCI/ADR-RES ovarian)
O=C(CCCCCCN1CC(=O)N2[C@@H](c3cc(F)cc(F)c3)c3[nH]c4ccccc4c3C[C@H]2C1=O)NO | 62.1% | 78.9% | 71.9% | 61.6% | 69.6% | 88.8% | 64.7% | 77.6% | 16.5% | 14.2% | 26% | 24.2% | 45% | 66.4% | 69.4% | 60.9% | 49.1% | 55.8% | 61.6% | 91.5%
COc1cc(/C=N/n2cnc3oc(-c4ccccc4)cc3c2=N)cc(CN2CCOCC2)c1O | 104% | 89.9% | 72.4% | 74% | 102% | 28% | 43.7% | 53.8% | 26.2% | 52.9% | 32% | 27.5% | 60.4% | 84.2% | 72.6% | 68.4% | 21.7% | 108% | 14.8% | 72.5%
CCN(CC)c1ccc2cc(C(=O)NCCOCCOCCOCCn3cc(CCC(=O)Nc4ccc(C(=O)c5ccc(NC(=O)OC(C)(C)C)cc5)cc4)nn3)c(=O)oc2c1 | 67.6% | 73.5% | 68.7% | 62.5% | 95.6% | 84.1% | 25.7% | 84.8% | 19% | 21.4% | 44% | 16.2% | 17.4% | 99.8% | 33.5% | 98.3% | 41.1% | 44.6% | 83.7% | 88.3%
Oc1ccc(CSc2nnc(-c3ccccc3)o2)c2cccnc12 | 35.4% | 33.1% | 32.1% | 1.52% (active) | 28.6% | 10.4% | 16.6% | 70.7% | 10% | 14.4% | 36.8% | 14.1% | 17.5% | 74% | 16.5% | 10.8% | 18.5% | 28.2% | -3.94% (active) | 11.1%
O=C(/C=C1\C=CN(CCCCCCF)c2ccccc21)n1ccc2ccccc21 | 111% | 79% | 90.5% | 71.5% | 115% | 97.4% | 86.5% | 96.3% | 96.1% | 106% | 85.8% | 74.7% | 101% | 99.3% | 81.9% | 98.8% | 67.6% | 100% | 96.7% | 105%
COc1cc2cc(Oc3ccc(NC(=O)c4cccc(C(F)(F)F)c4)cc3)c(C)nc2cc1OCCN(C)C | 108% | 83% | 84.1% | 84% | 98% | 86.6% | 75.2% | 100% | 41% | 67.1% | 28.6% | 73.1% | 89.8% | 103% | 80.5% | 108% | 93.2% | 102% | 74.8% | 80.7%
O=c1oc2ccc(-c3ccc(F)cc3F)cc2c(=O)n1-c1ccc(F)c(F)c1 | -14.3% (active) | 9.2% (active) | 2.02% (active) | -12.4% (active) | 10.8% | 2.6% (active) | -15.4% (active) | -42.6% (active) | 16.4% | 6.43% (active) | 27.5% | -19.1% (active) | 8.19% (active) | 12.9% | 9.07% (active) | 6.15% (active) | 15.1% | 5.59% (active) | 1.72% (active) | 3.65% (active)
O=C(CCCCCCN1CC(=O)N2[C@@H](c3cccc(Cl)c3)c3[nH]c4ccccc4c3C[C@H]2C1=O)NO | 56% | 70.1% | 65.7% | 60.3% | 57.1% | 87.1% | 47.7% | 72.8% | 17.1% | 17.5% | 39.5% | 15% | 34.8% | 54.3% | 61% | 51.8% | 4.61% (active) | 36.3% | 69.3% | 94.3%
COc1cc2cc(Oc3ccc(NC(=O)Nc4cccc(C(F)(F)F)c4)cc3)c(C)nc2cc1OCCN(C)C | 111% | 92.9% | 92.3% | 89.8% | 110% | 97.3% | 89.9% | 106% | 71.4% | 80.5% | 26.1% | 92.3% | 97.9% | 108% | 92.9% | 107% | 102% | 122% | 112% | 93.9%
O=C(Nc1ccc(F)cc1)c1cc(-c2ccc(F)cc2F)ccc1O | -8.37% (active) | 30.5% | 3.57% (active) | -8.25% (active) | 13.1% | 9.87% (active) | -0.83% (active) | -28.7% (active) | 17.8% | 13.9% | 26.2% | -11.7% (active) | 7.54% (active) | 69.4% | 11.2% | -8.88% (active) | 14.7% | 6.06% (active) | 6.19% (active) | 5.27% (active)
COc1ccc(/C=N/Nc2nc(N/N=C/c3ccc(OC)cc3O)nc(N3CCOCC3)n2)c(O)c1 | 82.6% | 46.6% | 75.1% | 11.2% | 78.1% | 27.9% | 37.9% | 66.8% | 27.1% | 35.3% | 27.4% | 41.7% | 69.1% | 68.1% | 63.1% | 89.1% | 51.1% | 19.1% | 77.7% | 23.1%
COc1ccc(-c2nnc(SCc3ccc(O)c4ncccc34)n2-c2ccccc2)cc1 | 33.8% | 23.6% | 24.3% | -12.2% (active) | 38.4% | 4.43% (active) | 11.5% | 35.3% | 10.7% | 17.2% | 34.3% | 10.9% | 16.1% | 53.3% | 13.6% | 12.5% | 10% | 8.67% (active) | 22.1% | 4.3% (active)
O=C1C[C@@H](c2ccccc2)Oc2c(Cc3ccccc3O)c(O)c(Cc3cc(Cc4cc(Cc5ccccc5O)ccc4O)ccc3O)c(O)c21 | 110% | 93.2% | 100% | 66.6% | 147% | 94.4% | 75.5% | 98.3% | 91.5% | 76.3% | 99.5% | 88% | 97.2% | 107% | 99.6% | 103% | 82.6% | 96.4% | 85.4% | 106%
COCCC[C@H]1O[C@@](O)([C@H](C)[C@@H]2CC(OC)C(O)/C=C(C)/C=C(C)/C=C(\C)C(OC3O[C@@H](C)[C@H](O)C(O)[C@@H]3O)C(C)/C=C(C)/C=C(OC)/C=C(\C)C(=O)O2)C(OC)C(O)[C@]1(C)O[C@H]1C[C@@H](O)[C@H](O[C@H]2C[C@](C)(O)[C@H](O)C(C)O2)C(C)O1 (stereo not given in full) | 50.6% | 21.6% | 68.3% | 25.7% | 49.9% | 67.7% | 73.8% | 56% | 53.9% | 47.8% | 113% | 27.5% | 41.9% | 78.9% | 19.7% | 61% | 88.1% | 74.9% | 86.1% | 67.3%
Cc1ccc(S(=O)(=O)N/N=C/c2cn(-c3ccc(F)cc3)nc2-c2ccc(S(C)(=O)=O)cc2)cc1 | 102% | 96.6% | 99.8% | 89.8% | 103% | 102% | 98% | 87.5% | 103% | 106% | 107% | 106% | 102% | 105% | 101% | 105% | 99.7% | 109% | 107% | 106%
